Results as given in PubChem BioAssay (NCATS).
Inconclusive results are not listed. The source made the active and inactive calls. Calls follow the shape of the dose curve; as a rule, active = well fitted curve in the direction sought with a large enough effect; inconclusive = small, poorly fitted or top-dose-only effect, or another doubt; inactive = no such curve, though single readings can be large; an effect the other way counts as inactive or inconclusive.

Legend:
[1] = biological target: Calcium and integrin-binding protein 1 (Homo sapiens) (UniProt Q99828); assay: Validation qHTS for Identification of Calcium Integrin Binding protein 1 (CIB1) Competitor (AID 1508618)
Calcium and integrin-binding protein 1 (Homo sapiens), sequence (Q99828 whole entry, looked up): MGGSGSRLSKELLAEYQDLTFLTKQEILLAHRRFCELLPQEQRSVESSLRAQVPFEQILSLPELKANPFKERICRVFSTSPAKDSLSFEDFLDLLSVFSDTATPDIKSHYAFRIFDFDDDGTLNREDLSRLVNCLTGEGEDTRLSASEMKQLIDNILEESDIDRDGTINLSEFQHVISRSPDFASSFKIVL
How it was run: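 CIB1-GST (1 uM final) in 5 mM HEPES pH 7.4, 125 mM NaCl, 5 mM CaCl2, 0.01% Tween20 was preincubated 15 min at room temperature with compound (up to 114 uM), then FITC-alphaIIb peptide (100 nM) added for 15 min; fluorescence polarization read.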

[2] = Primary qHTS for small molecule stabilizers of the endoplasmic reticulum resident proteome: Secreted ER Calcium Modulated Protein (SERCaMP) assay (AID 1508630)
How it was run: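 GLuc-SERCaMP-expressing SH-SY5Y cells, pretreated 16 h with compound, are challenged with thapsigargin to empty ER calcium stores; after 4 h, coelenterazine is added directly to the medium and luminescence is imaged.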

Papain (Carica papaya) = Papain (Carica papaya) (UniProt P00784); assay: Primary qHTS assay for inhibitors of the protease papain (AID 1645873);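 also: papain turnover of Z-FR-AMC read as the AMC fluorescence gain over 10 min; series mostly up to about 50 µM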
Papain (Carica papaya), sequence (P00784 whole entry, looked up): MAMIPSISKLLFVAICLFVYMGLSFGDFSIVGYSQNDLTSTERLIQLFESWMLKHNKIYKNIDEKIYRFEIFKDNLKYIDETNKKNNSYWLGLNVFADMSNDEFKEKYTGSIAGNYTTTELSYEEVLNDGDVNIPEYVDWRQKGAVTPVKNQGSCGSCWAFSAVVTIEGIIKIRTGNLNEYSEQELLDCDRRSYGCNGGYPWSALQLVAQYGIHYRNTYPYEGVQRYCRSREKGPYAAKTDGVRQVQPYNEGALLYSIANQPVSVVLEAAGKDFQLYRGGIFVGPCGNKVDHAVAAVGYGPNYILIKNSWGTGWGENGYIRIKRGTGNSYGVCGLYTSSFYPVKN

[3] = biological target: Single-stranded DNA cytosine deaminase (Homo sapiens) (UniProt Q9GZX7); assay: Validation qHTS assay for inhibitors of Activation Induced Cytidine Deaminase (AID): AID signal (AID 1347429)
Single-stranded DNA cytosine deaminase (Homo sapiens), sequence (Q9GZX7 whole entry, looked up): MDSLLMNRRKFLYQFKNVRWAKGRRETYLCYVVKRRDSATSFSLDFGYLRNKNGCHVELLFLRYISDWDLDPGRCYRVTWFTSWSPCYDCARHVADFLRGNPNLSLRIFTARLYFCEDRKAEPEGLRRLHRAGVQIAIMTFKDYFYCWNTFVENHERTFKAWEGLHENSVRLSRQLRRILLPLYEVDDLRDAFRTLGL
How it was run: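 Fluorescence at 540 nm excitation and 590 nm emission reports ssDNA cytosine deamination by AID, with UDG in the same well. Compound-treated reactions ran 4 hr at room temperature with DJC20/DJC23 substrate, followed by 30 min NaOH treatment.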

[4] = Primary qHTS for inhibitors of La Crosse Virus (LACV) - induced cell death in SH-SY5Y cells (AID 1508616);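 also: top concentration of the series differs between compounds; higher means more rescue of cells from virus-induced death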
How it was run: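 Protection against LACV-induced cell death is scored in SH-SY5Y cells exposed to compounds and virus (0.01 MOI) for 6 days. Data normalized to virus-infected DMSO wells and virus-free DMSO wells.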

Measured: Potency

CN(C)S(=O)(=O)c1ccc2c(c1)/C(=C/c1cc3c([nH]1)CCCC3)C(=O)N2
inactive: [1] | [2] | Papain (Carica papaya)

NCC(O)C1CCCCCCC1 (configuration not stated)
not listed: [4]
inactive: all other assays above

NC1(C(=O)O)CCc2cc(C(=O)O)ccc21 (configuration not stated)
inactive: [3] | [2] | Papain (Carica papaya)

CN(C)CCCc1cc(C(=O)Nc2ccc(-c3ccncc3)cc2)ccc1O
inactive: [1] | [2] | Papain (Carica papaya)

NCC(O)c1ccc(O)c(O)c1 (configuration not stated)
inactive: [3] | [2]

C[C@](Cc1ccc(O)c(O)c1)(NN)C(=O)O
inactive: [3] | [1] | Papain (Carica papaya)

CN1CCN(c2nc3cc(C(F)(F)F)ccc3n3cccc23)CC1
inactive: [3] | Papain (Carica papaya)

CCCCCCCCCCCCCCCCCCOC[C@H](COP(=O)([O-])OCC[N+](C)(C)C)OC
not listed: [4]
inactive: all other assays above

CC[n+]1c(/C=C/C=C2/N(C)c3ccccc3C2(C)C)sc2ccccc21
inactive: [1] | Papain (Carica papaya)

CC[C@H](NC(=O)c1c(C)c(-c2ccccc2)nc2ccccc12)c1ccccc1
inactive: [3] | [1] | Papain (Carica papaya)

O=C(O)C1=CCCN(CCON=C(c2ccccc2)c2ccccc2)C1
not listed: [4]
inactive: all other assays above

O=c1cc(-c2ccccc2)[nH]c2nc(Cl)ccc12
not listed: [4]
inactive: all other assays above

O=C(O)c1ccccc1Nc1cccc(OCc2ccc3ccccc3n2)c1
inactive: [3] | [2] | Papain (Carica papaya)

COC(=O)C1=C(C)NC(C)=C([N+](=O)[O-])C1c1ccccc1C(F)(F)F (configuration not stated)
not listed: [4]
inactive: all other assays above

O=c1oc(Cl)c(Cl)c2ccccc12
inactive: [3] | [2] | Papain (Carica papaya)

O=[N+]([O-])c1cccc2c(Br)[nH]nc12
inactive: [3] | [2] | Papain (Carica papaya)

COc1ccc(NC(=O)c2ccc(-c3ccc(-c4noc(C)n4)cc3C)cc2)cc1N1CCN(C)CC1
inactive: [3] | [2] | Papain (Carica papaya)

COc1cc2c(CCNC(C)=O)c[nH]c2cc1O
inactive: [3] | [1] | Papain (Carica papaya)

O=C1OC(=O)C2C3CCC(O3)C12 (configuration not stated)
not listed: [4]
inactive: all other assays above

O[Si](CCCN1CCCCC1)(c1ccc(F)cc1)C1CCCCC1 (configuration not stated)
inactive: [3] | [1] | Papain (Carica papaya)

Nc1ccc(-c2nc3ccc(-c4nc5ccc(N)cc5[nH]4)cc3[nH]2)cc1
inactive: [3] | [2]

NC(Cc1cccc(-c2ccccc2CP(=O)(O)O)c1)C(=O)O (configuration not stated)
inactive: [3] | [1] | Papain (Carica papaya)

COc1ccccc1N1CCN(CCCCNC(=O)c2ccc3ccccc3c2)CC1
not listed: [4]
inactive: all other assays above

CC1=C(C(=O)O)N2C(=O)[C@@H](NC(=O)C(N)C3=CCC=CC3)[C@H]2SC1 (some centres not stated)
inactive: [3] | [1] | Papain (Carica papaya)

CC1=C(/C=C/C(C)=C/C=C/C(C)=C\C(=O)O)C(C)(C)CCC1
not listed: [4]
inactive: all other assays above

CN1CCC2(CCN3CCc4c(oc5ccccc45)C3C2)N(C)C1=O (configuration not stated)
inactive: [3] | [2] | Papain (Carica papaya)

CCN(c1nc(N)c(C(=O)N=C(N)N)nc1Cl)C(C)C
inactive: [3] | [1] | Papain (Carica papaya)

CCCCCCCCCCCCCCSCC(=O)O
not listed: [3]
inactive: all other assays above

O=C(O)Cc1c[nH]c2ccc(O)cc12
inactive: [3] | [1] | Papain (Carica papaya)

Clc1nccc2c1ccc1ccccc12
not listed: [4]
inactive: all other assays above

[N-]=[N+]=Nc1ccc(C(=O)CSC[C@H](NC(=O)CC[C@H](N)C(=O)O)C(=O)NCC(=O)O)cc1
inactive: [4] | [1] | [2]

O=C1Cc2c([nH]c3ccc(Br)cc23)-c2ccccc2N1
inactive: [3] | [2] | Papain (Carica papaya)
